Source: PubChem
PLK1 PBD block: PLK1 (human) polo-box domain binding inhibition; Plk1 PBD binding of FITC phosphopeptide, fluorescence polarization; Potency, µM, for inactives: max response, negative = inhibition, hits mostly inhibitors; hit rate 2.8% among 360,000; P53350; AID 720504; also: potency is read from the fitted curve at half-maximal effect; series mostly up to about 57 µM; nearly all actives have a fitted effect of over 65% in size
Target sequence (P53350 whole entry, looked up, the tested form may be a part): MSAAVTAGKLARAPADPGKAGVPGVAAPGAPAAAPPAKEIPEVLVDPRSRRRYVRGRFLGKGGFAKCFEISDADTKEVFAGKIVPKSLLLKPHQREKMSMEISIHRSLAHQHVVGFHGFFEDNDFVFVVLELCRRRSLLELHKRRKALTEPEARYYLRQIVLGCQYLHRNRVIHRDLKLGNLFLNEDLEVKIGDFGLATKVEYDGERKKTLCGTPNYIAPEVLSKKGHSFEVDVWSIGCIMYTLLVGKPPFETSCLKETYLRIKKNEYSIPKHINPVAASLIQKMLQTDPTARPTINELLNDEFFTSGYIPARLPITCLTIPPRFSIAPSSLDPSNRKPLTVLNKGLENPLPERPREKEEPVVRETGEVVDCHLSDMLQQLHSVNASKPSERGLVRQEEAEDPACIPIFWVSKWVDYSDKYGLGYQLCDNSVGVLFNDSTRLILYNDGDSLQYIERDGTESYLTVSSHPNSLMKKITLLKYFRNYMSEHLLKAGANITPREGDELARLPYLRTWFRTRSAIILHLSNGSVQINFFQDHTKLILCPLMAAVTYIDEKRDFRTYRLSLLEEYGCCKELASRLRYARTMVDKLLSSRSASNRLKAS
MmCpn inh: inhibitors of Methanococcus maripaludis chaperonin TRiC (MmCpn); purified Mm-Cpn ATPase, ADP Transcreener TR-FRET; Potency, µM (highest dose often 76.9 µM), for the others: at the highest dose activity, negative = inhibition, usual class: inhibitors; hit rate 0.031% among 330,000; also: potency is read from the fitted curve at half-maximal effect; nearly all actives have a fitted effect of over 80% in size
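Inhibition of chaperonin ATP hydrolysis is measured as reduced ADP production, detected by competitive TR-FRET in which signal falls with ADP. Final enzyme 25 nM and ATP 10 uM, reacted 30 min at 37°C.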
CCT chaperon mod: changes cytosolic chaperonin activity; purified chaperonin ATPase assay, HTRF ADP detection, 30 min; activity change, % (concentration not given with the values), hits read low; hit rate 0.3% among 360,000; in the data active = activity change below about -30%
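TRiC (40 or 20 nM final, by batch activity) in 30 mM Tris pH 7.4, 100 mM KCl, 5 mM MgCl2, 1 mM DTT was treated with compound at 76 uM single dose, then 10 uM ATP, 30 min at 37 °C. ADP was read by HTRF Transcreener.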
Sfp PPTase inh: blocks B. subtilis Sfp PPTase activity. Potency, µM, without a hit: largest response in the series, negative = inhibition, hits mostly inhibitors. Biochemical Sfp PPTase activity, qHTS. Q9F4F7. AID 1490. hit rate 3.5% among 310,000;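 also: the enzyme is Sfp with the accession as filed and its product quenches rhodamine fluorescence; potency is read from the fitted curve at half-maximal effect; 0% = enzyme reaction without inhibitor and -100% = no enzyme wells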
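With Hepes-Na pH 7.6 buffer containing 10 mM MgCl2, Sfp (15 nM) modified BHQ-2-YbbR (12.5 uM) using rhodamine-CoA (5 uM). Two reads 30 minutes apart at 525/598 nm yielded each well's rate.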
VDR inh: inhibitors of human vitamin D receptor; P11473; VDR-SRC2-3 peptide fluorescence polarization, 2 h; Potency, µM, for inactives: max response, negative = inhibition, actives largely listed as inhibitors; hit rate 0.93% among 400,000; also: potency is read from the fitted curve at half-maximal effect
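FP read-out; VDR + SRC2-3 coactivator peptide; 23 nl compound by pintool; 2 h RT incubation; reagents held at 4 deg C, protected from light.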
G9a inh: inhibitors of human histone lysine methyltransferase G9a; Q96KQ7; G9a H3K9 monomethylation, AlphaScreen, 2 h; Potency, µM (doses to about 102 µM), inactives show at the top dose activity, negative = inhibition, usual class: inhibitors; hit rate 8.8% among 350,000; AID 504332; also: potency is read from the fitted curve at half-maximal effect; nearly all actives have a fitted effect of over 75% in size
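Chemiluminescent proximity detection of H3K9 monomethylation, read after 10 min bead incubation in the dark. Reaction: 20 nM G9a, 500 nM biotin-H3K9 peptide, 20 uM SAM cofactor, 2 h, room temperature, following 15 min enzyme-compound preincubation.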
* hit, by the source's call; [ ] = remark or other dose. An excerpt weighted towards active compounds, which were near 10% of everything screened. Unless noted, calls follow the shape of the dose curve; as a rule, active = well fitted curve in the direction sought with a large enough effect; inconclusive = small, poorly fitted or top-dose-only effect, or another doubt; inactive = no such curve, though single readings can be large; an effect the other way counts as inactive or inconclusive. Unless noted, % is scaled to controls: 0 for no effect and ±100 for the full control effect.

What do the screens show for `Cc1nc2cc(NS(=O)(=O)c3ccc(Br)cc3)ccc2n1C`?
PLK1 PBD block: 4%; MmCpn inh: -3%; CCT chaperon mod: 0; Sfp PPTase inh: -13%; VDR inh: -7%; G9a inh: 24%[0.501 µM]

Results for CSc1ccccc1C(=O)Nc1ncn[nH]1 ?
PLK1 PBD block: -22%; MmCpn inh: 0%; CCT chaperon mod: 1; Sfp PPTase inh: 56µM*; VDR inh: -15%; G9a inh: 1.6µM*

What do the screens show for `CN(C)S(=O)(=O)c1cccc(NC(=O)CSc2cccc3cccnc23)c1`?
PLK1 PBD block: 11µM*; MmCpn inh: -5%; CCT chaperon mod: -1; Sfp PPTase inh: -2%; VDR inh: -6%; G9a inh: 56µM*

Results for COc1cccc(Nc2ccc([N+](=O)[O-])c3nonc23)c1 ?
PLK1 PBD block: -2%; MmCpn inh: 3%; CCT chaperon mod: 0; Sfp PPTase inh: -9%; VDR inh: 8%; G9a inh: 22µM*

Results for O=C(O)CC1S/C(=N/N=C/C=C/c2ccccc2)NC1=O (stereo unspecified) ?
PLK1 PBD block: -9%; MmCpn inh: 2%; CCT chaperon mod: -3; Sfp PPTase inh: -7%; VDR inh: -14%; G9a inh: 7.9µM*

Results for CCCC(=O)NC(c1ccc(Cl)cc1)c1ccc2cccnc2c1O (stereo unspecified) ?
PLK1 PBD block: 4%; MmCpn inh: 1%; CCT chaperon mod: 2; Sfp PPTase inh: 21%; VDR inh: 14%; G9a inh: 32%

Results for COc1ccc(-n2cnc3cc(NCc4cccs4)ccc32)cc1 ?
PLK1 PBD block: 27µM*; MmCpn inh: 0%; CCT chaperon mod: 1; Sfp PPTase inh: -4%; VDR inh: -10%; G9a inh: inconclusive

Results for CC(=O)/C=C1\C(=O)N(C)c2ccccc21 ?
VDR inh: 25µM*; G9a inh: 8.9µM*

How did Cc1nn(C)c(C)c1S(=O)(=O)Nc1ccc2c(c1)OCO2 do in these assays?
PLK1 PBD block: -7%; MmCpn inh: -1%; CCT chaperon mod: 0; Sfp PPTase inh: 1%; VDR inh: -15%; G9a inh: 50µM*

How did O=C(/C=C/Nc1ccccc1C(=O)O)c1cccs1 do in these assays?
PLK1 PBD block: -4%; MmCpn inh: -10%; CCT chaperon mod: -4; Sfp PPTase inh: 11%; VDR inh: inconclusive; G9a inh: inconclusive

Results for Nc1c(C(=O)N2CCOCC2)sc(=S)n1-c1ccccc1 ?
PLK1 PBD block: 11µM*; MmCpn inh: -2%; CCT chaperon mod: -1; Sfp PPTase inh: -87%; VDR inh: 50µM*; G9a inh: 2.2µM*

Results for CCCCC(=O)NC(=S)NNS(=O)(=O)c1ccccc1 ?
PLK1 PBD block: 12µM*; MmCpn inh: -2%; CCT chaperon mod: -1; Sfp PPTase inh: inconclusive; VDR inh: inconclusive; G9a inh: inconclusive

What do the screens show for `Cc1cccc(NC(=O)c2c(C)cc(C)nc2SCC(=O)Nc2c(C)cc(C)cc2C)c1`?
VDR inh: 0%; G9a inh: -8%[59 µM]

What do the screens show for `COc1ccc(S(=O)(=O)NCc2ccncc2)cc1NC(=O)c1ccccc1C`?
PLK1 PBD block: -16%; MmCpn inh: 0%; CCT chaperon mod: 2; VDR inh: -3%; G9a inh: 8.9µM*

Results for COc1ccc(CCNC(=O)CS(=O)(=O)c2cn(CC(=O)N3CCOCC3)c3ccccc23)cc1OC ?
PLK1 PBD block: -27%; MmCpn inh: -5%; CCT chaperon mod: 1; Sfp PPTase inh: -10%; VDR inh: -5%; G9a inh: 50µM*

What do the screens show for `Cc1ccccc1-c1cncnc1NCc1cccnc1`?
Sfp PPTase inh: 79µM*; VDR inh: 50µM*; G9a inh: -6%[0.501 µM]

How did COc1ccc(OC)c(Nc2ncnc3ccccc23)c1 do in these assays?
PLK1 PBD block: -14%; MmCpn inh: -1%; CCT chaperon mod: 2; Sfp PPTase inh: -6%; VDR inh: 2%; G9a inh: -3%[12.7 µM]

How did CC1=CC(C)(C)NC(=S)N1c1ccccc1C do in these assays?
PLK1 PBD block: -14%; MmCpn inh: 2%; CCT chaperon mod: -2; Sfp PPTase inh: -3%; VDR inh: 0%; G9a inh: 3%[59 µM]

Results for COc1cc(CNn2cn[nH]c2=S)ccc1OCC(=O)NC(C)(C)C ?
PLK1 PBD block: -14%; MmCpn inh: 2%; CCT chaperon mod: 1; Sfp PPTase inh: -19%; VDR inh: -2%; G9a inh: 18µM*

How did O=C(NN=Cc1ccccc1O)C(O)(c1ccccc1)c1ccccc1 do in these assays?
PLK1 PBD block: 3%; CCT chaperon mod: -3; VDR inh: -10%

How did O=C1c2cccc3cccc(c23)C(=O)N1OS(=O)(=O)c1ccc(Br)cc1 do in these assays?
PLK1 PBD block: -6%; MmCpn inh: 1%; CCT chaperon mod: 0; Sfp PPTase inh: 1%; VDR inh: 3%; G9a inh: -3%

How did COc1ccc(NC(=O)c2ccc(COCC(F)(F)C(F)F)cc2)cc1OC do in these assays?
PLK1 PBD block: -3%; MmCpn inh: -1%; CCT chaperon mod: 0; Sfp PPTase inh: -1%; VDR inh: -2%; G9a inh: -33%

Results for Cc1cc(Cl)ccc1NC(=S)N(CCCN1CCOCC1)Cc1cccs1 ?
PLK1 PBD block: 11µM*; MmCpn inh: 1%; CCT chaperon mod: -3; Sfp PPTase inh: 45µM*; VDR inh: inconclusive; G9a inh: inconclusive

Results for COCCCNC(=O)c1cc(-c2cccnc2)nc2ccc(S(=O)(=O)N3CCC(C)CC3)cc12 ?
VDR inh: 13%; G9a inh: -1%[59 µM]

Results for COc1ccccc1NC(=O)c1sc(NC(=O)c2ccco2)c(C#N)c1C ?
PLK1 PBD block: -11%; MmCpn inh: -17%; CCT chaperon mod: -1; Sfp PPTase inh: 11%; VDR inh: -3%; G9a inh: -3%[59 µM]

Results for CC(Oc1ccccc1F)C(=O)N1CCC(c2nc3ccccc3o2)CC1 (stereo unspecified) ?
VDR inh: -2%; G9a inh: 6%[59 µM]

How did COc1ccc(O[C@H]2C=C[C@@H](c3ccccc3)O[C@H]2COC(=O)CC/C(C)=N\O[C@@H](C)c2cc(-c3c(C)cc(C)cc3C)no2)cc1 do in these assays?
Sfp PPTase inh: -3%
